Inconclusive results are not listed. Where a call stands in place of a potency, no number is given. Calls of active or inactive are those of the source. Unless noted, calls follow the shape of the dose curve; as a rule, active = well fitted curve in the direction sought with a large enough effect; inconclusive = small, poorly fitted or top-dose-only effect, or another doubt; inactive = no such curve, though single readings can be large; an effect the other way counts as inactive or inconclusive.
Assays:
[1] = target: Cytochrome P450 1A2 (Homo sapiens) (UniProt P05177); assay: p450-cyp1a2 (AID 410; calls by dose curve; also: potency is read from the fitted curve at half-maximal effect)
Method in brief: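 20nM CYP1A2, 100uM Luciferin-ME (=Km), 100mM KPO4; cpd 10 min RT; +NADPH regen, 60 min RT; stop/detect 20 min; luminescence. Normalized to furafylline 57 uM = full inhibition.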

[2] = target: Glucocorticoid receptor (Homo sapiens) (UniProt P04150); assay: GR-GFP Redistribution (AID 450;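 active = compounds whose dose series gives a full or clear partial fitted curve of increased nuclear translocation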; also: potency is read from the fitted curve at half-maximal effect); settings: U2OS GR-GFP nuclear translocation, laser cytometry, 2 h
[3] = target: Glucocorticoid receptor (Homo sapiens) (UniProt P04150); assay: GR-EFC Redistribution (AID 451; calls by dose curve; also: potency is read from the fitted curve at half-maximal effect); settings: CHO-K1 GR-EFC translocation, beta-gal luminescence, 2 h
Method in brief: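 Translocation of GR-ED fusion to nuclear EA restores b-gal, read by luminescence after 1 h room-temperature detection. Engineered CHO-K1 biosensor cells, 1,000/well, exposed 2 h at 37 C to titrations up to 46 uM final.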

[4] = target: Mitogen-activated protein kinase 10 (Mus musculus) (UniProt Q61831); assay: JNK3 AlphaScreen Assay (AID 530; active = well fitted curve in either direction with a large enough effect, not every such curve was filed as active;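 also: kinase came from lysate of stimulated human HepG2 cells; signal reports phosphorylation of biotinylated GST-cJun 1-79 at Ser73 with 10 µM ATP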)
Method in brief: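 Kinase buffer: 20 mM Tris-HCl pH 7.6, 10 mM MgCl2, 1 mM DTT, 0.1 mM Na3VO4, 0.01% Tween-20; ATP 10 uM. Substrate biotin-GST-cJun(1-79), enzyme from activated HepG2 lysates. Detection by Ser73 phospho-antibody AlphaScreen.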

[5] = target: Cytochrome P450 3A4 (Homo sapiens) (UniProt P08684); assay: qHTS Assay for Inhibitors and Substrates of Cytochrome P450 3A4 (AID 884); also: nearly all actives have a fitted effect of over 50% in size; also: potency is read from the fitted curve at half-maximal effect
Method in brief: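 Luminescent readout of luciferin produced by CYP3A4 (20 nM) dealkylation of Luciferin-PPXE, 25 uM (its KM). NADPH-driven reaction ran 60 min at RT after 10 min compound preincubation; data scaled to 57 uM ketoconazole as 100% inhibition.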

[6] = target: Cytochrome P450 3A4 (Homo sapiens) (UniProt P08684); assay: qHTS Assay for Activators of Cytochrome P450 3A4 (AID 885); also: nearly all actives have a fitted effect of over 65% in size
Method in brief: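 Human CYP3A4 dealkylates Luciferin-PPXE to luciferin, which luciferase detection converts to light. Substrate was at its KM (25uM), buffer 200mM KPO4, reaction 60 min at RT.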

[7] = target: Cytochrome P450 2C19 (Homo sapiens) (UniProt P33261); assay: qHTS Assay for Inhibitors and Substrates of Cytochrome P450 2C19 (AID 899); also: potency is read from the fitted curve at half-maximal effect; nearly all actives have a fitted effect of over 60% in size
Method in brief: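 Reactions contain 5nM enzyme, 10uM Luciferin-H EGE (KM) and 50mM KPO4; compound preincubates 10 min at 37C, NADPH regeneration starts turnover for 60 min. Luminescence after detection reagent gives activity.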

[8] = target: DNA dC->dU-editing enzyme APOBEC-3G (Homo sapiens) (UniProt Q9HC16); assay: qHTS for inhibitors of Vif-A3G interactions: Validation (AID 588379)
Method in brief: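 Yellow fluorescence (Ex 488, Em 500-530) of Vif-coexpressing HeLa A3G-eYFP cells, scanned by Acumen cytometer, reports blocked A3G degradation. Cells plated at 700/well overnight at 37 deg C before compound addition, then a further overnight compound incubation at 37 deg C.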

[9] = tested on: Zika virus NS2B-NS3 protease; assay: Primary screen GU AMC qHTS for Zika virus inhibitors (AID 1347154); also: nearly all actives have a fitted effect of over 70% in size
Method in brief: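 Fluorogenic AMC-substrate cleavage by noncovalent NS2B-NS3 protease complex (25 nM, pH 8.0 Tris buffer with Tween 20) followed for 15 minutes at room temperature (~20% conversion). Percent inhibition from ex340/em450 signal change, fitted by 4-parameter Hill equation.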

[10] = Confirmatory qHTS for small molecule stabilizers of the endoplasmic reticulum resident proteome: Secreted ER Calcium Modulated Protein (SERCaMP) assay (AID 1508628); also: nearly all actives have a fitted effect of over 40% in size; also: potency is read from the fitted curve at half-maximal effect
Method in brief: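 GLuc-SERCaMP-expressing SH-SY5Y cells, pretreated 16 h with compound, are challenged with thapsigargin to empty ER calcium stores; after 4 h, coelenterazine is added directly to the medium and luminescence is imaged.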

[11] = Primary qHTS for small molecule stabilizers of the endoplasmic reticulum resident proteome: Secreted ER Calcium Modulated Protein (SERCaMP) assay (AID 1508630)
Method in brief: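 The SH-SY5Y reporter protocol was run at 3 concentrations up to 38.3 uM (primary) or 11 concentrations (follow-up): 16 h compound, 100 nM thapsigargin for 4 h, then extracellular luciferase luminescence.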

[12] = target: 3',5'-cyclic-AMP phosphodiesterase 4B (Homo sapiens) (UniProt Q07343); assay: qHTS Assay for Inhibitors of PDE-IV (AID 607; active = well fitted activation curve with a large enough effect in the main read-out, with a control signal flat, not every such curve was filed as active)
Method in brief: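 HEK293 ACTOne cells with CNG channel (1000/well), endogenous PDE4; membrane potential dye, compounds up to 22.9 uM final. Fluorescence Ex 535/Em 590; RO 20-1724 (100 uM final) as reference.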

[13] = qHTS Assay for Lipid Storage Modulators (AID 1519; calls by dose curve); settings: Drosophila S3 cells, BODIPY lipid droplet/cell ratio, laser cytometry, cells loaded with oleic acid; for activity change, negative = inhibition: at 57.5 µM (top of the series)
Method in brief: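 Cells seeded at 5,000 per well were treated with compounds over a concentration series and loaded with oleic acid (400 uM, as added). Lipid droplet fluorescence (488 nm excitation, 500-530 nm channel) was read by laser-scanning cytometry and normalized to 20 uM Triacsin C.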

[14] = target: Ubiquitin carboxyl-terminal hydrolase 1 (Homo sapiens) (UniProt O94782); assay: Inhibitors of USP1/UAF1: Pilot qHTS (AID 504865);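 also: rhodamine fluorescence freed from ubiquitin-rhodamine substrate followed over time; top concentration of the series differs between compounds; nearly all actives have a fitted effect of over 35% in size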
Method in brief: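 Enzyme-free wells gave the negative control, while test wells held 1nM USP1/UAF1 preincubated with compound for 15 min at room temperature. Ub-Rho at 150nM final started the reaction, and fluorescence at 480/540 nm was recorded kinetically.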

[15] = Cell Viability qHTS for small molecule stabilizers of the endoplasmic reticulum resident proteome (AID 1508629); settings: cell viability counter-screen, 100 nM thapsigargin for final 4 h;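 also: human SH-SY5Y neuroblastoma cells carrying the GLuc-SERCaMP reporter; compound exposure about 46 h in total before the viability read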
[16] = target: Cytochrome P450 2D6 (Homo sapiens) (UniProt P10635); assay: qHTS Assay for Inhibitors and Substrates of Cytochrome P450 2D6 (AID 891); also: potency is read from the fitted curve at half-maximal effect; nearly all actives have a fitted effect of over 60% in size
Method in brief: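 Luminescent read-out of luciferin formed by 5 nM human CYP2D6 demethylating 30 uM Luciferin-ME EGE (Km level) over 60 min at room temperature after NADPH regeneration addition. Data normalized to full inhibition by 1.43 uM quinidine.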

[17] = target: Luciferin 4-monooxygenase (Photinus pyralis) (UniProt P08659); assay: Biochemical firefly luciferase enzyme assay for NPC (AID 624030);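 also: purified P. pyralis luciferase at 10 nM with luciferin and ATP substrate; nearly all actives have a fitted effect of over 70% in size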
Method in brief: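 Direct inhibition of firefly luciferase enzyme (10 nM final, 50 mM Tris Acetate) assessed by luminescence within 5 minutes. Percent activity scaled between DMSO and PTC124 positive control, with concentration-effect curves classified by fit quality and response.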

[18] = measured here: cell count channel max response
[19] = measured here: lipid channel max response

Sequence of Glucocorticoid receptor (Homo sapiens) (P04150 whole entry, looked up, the tested form may be a part): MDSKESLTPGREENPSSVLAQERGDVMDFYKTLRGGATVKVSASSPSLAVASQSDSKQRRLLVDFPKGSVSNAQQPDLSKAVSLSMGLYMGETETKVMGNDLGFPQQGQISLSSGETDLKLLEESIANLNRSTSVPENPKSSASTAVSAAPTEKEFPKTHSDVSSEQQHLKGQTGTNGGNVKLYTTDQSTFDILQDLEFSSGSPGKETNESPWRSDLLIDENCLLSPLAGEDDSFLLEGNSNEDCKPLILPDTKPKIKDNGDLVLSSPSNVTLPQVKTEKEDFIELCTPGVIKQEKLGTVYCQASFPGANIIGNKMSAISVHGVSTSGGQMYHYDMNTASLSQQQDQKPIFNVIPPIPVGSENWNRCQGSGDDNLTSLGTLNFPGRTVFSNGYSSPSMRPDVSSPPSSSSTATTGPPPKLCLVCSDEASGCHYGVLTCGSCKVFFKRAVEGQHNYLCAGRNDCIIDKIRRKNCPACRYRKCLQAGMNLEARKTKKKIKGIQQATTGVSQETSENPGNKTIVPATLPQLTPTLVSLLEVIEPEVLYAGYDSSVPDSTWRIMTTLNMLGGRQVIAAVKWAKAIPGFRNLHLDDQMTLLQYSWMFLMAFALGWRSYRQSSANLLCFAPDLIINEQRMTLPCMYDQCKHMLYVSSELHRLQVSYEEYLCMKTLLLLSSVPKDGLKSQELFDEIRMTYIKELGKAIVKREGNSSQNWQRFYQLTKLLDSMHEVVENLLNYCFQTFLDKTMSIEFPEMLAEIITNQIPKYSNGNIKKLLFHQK
Sequence of Cytochrome P450 3A4 (Homo sapiens) (P08684 whole entry, looked up): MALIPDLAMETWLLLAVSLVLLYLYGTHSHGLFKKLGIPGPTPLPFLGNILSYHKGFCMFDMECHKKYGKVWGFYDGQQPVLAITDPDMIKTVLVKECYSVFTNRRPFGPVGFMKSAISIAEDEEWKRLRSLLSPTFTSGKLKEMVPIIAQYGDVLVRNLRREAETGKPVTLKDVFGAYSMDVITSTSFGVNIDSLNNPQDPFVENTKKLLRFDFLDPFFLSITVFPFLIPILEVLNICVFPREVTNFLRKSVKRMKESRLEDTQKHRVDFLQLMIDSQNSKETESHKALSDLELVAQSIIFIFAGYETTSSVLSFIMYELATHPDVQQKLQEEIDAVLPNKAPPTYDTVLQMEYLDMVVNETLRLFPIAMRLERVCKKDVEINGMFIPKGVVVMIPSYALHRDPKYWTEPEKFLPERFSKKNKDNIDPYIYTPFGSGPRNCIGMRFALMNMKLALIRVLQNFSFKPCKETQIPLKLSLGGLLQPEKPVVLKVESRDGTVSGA
Sequence of DNA dC->dU-editing enzyme APOBEC-3G (Homo sapiens) (Q9HC16 whole entry, looked up): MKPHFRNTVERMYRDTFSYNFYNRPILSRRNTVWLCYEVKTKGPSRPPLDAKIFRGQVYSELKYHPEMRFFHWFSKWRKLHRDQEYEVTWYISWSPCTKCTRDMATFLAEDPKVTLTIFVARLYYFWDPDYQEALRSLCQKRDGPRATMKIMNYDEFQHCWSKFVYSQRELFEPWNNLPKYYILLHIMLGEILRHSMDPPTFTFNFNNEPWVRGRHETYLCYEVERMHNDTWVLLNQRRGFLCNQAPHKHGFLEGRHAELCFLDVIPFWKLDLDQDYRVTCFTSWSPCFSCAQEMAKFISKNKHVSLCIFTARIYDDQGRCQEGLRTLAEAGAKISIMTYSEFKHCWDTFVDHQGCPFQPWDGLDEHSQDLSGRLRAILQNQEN
Sequence of Cytochrome P450 2C19 (Homo sapiens) (P33261 whole entry, looked up): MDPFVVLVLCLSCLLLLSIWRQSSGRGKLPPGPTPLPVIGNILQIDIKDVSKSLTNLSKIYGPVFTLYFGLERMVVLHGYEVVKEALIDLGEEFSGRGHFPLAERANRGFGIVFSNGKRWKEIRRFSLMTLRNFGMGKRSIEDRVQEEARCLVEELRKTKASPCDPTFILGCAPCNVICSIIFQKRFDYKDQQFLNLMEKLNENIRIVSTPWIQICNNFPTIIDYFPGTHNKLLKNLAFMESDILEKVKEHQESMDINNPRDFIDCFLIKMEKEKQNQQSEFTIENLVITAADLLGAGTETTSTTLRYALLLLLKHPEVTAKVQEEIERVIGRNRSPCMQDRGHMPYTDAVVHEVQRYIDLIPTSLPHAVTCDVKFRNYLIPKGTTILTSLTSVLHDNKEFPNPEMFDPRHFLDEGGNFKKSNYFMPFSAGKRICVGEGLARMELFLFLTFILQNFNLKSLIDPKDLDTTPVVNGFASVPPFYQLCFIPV
Sequence of Ubiquitin carboxyl-terminal hydrolase 1 (Homo sapiens) (O94782 whole entry, looked up): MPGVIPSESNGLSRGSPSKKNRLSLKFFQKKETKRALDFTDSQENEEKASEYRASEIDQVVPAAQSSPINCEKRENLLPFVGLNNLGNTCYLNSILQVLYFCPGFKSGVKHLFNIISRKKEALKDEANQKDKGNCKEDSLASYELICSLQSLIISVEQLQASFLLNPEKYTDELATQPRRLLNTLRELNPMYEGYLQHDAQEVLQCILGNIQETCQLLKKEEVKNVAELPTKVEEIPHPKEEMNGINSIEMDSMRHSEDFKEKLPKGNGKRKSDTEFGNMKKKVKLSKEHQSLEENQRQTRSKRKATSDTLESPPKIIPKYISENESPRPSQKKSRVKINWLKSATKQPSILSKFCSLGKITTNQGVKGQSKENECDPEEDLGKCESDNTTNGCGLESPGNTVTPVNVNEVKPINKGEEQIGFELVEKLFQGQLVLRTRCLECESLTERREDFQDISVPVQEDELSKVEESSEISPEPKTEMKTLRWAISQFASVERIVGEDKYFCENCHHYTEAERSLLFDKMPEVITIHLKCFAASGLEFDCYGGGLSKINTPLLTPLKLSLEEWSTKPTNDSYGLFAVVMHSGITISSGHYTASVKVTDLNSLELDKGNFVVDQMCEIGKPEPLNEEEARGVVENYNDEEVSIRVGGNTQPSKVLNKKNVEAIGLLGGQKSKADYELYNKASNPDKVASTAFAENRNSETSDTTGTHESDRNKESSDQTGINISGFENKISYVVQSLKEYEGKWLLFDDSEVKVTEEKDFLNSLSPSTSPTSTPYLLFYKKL
Sequence of 3',5'-cyclic-AMP phosphodiesterase 4B (Homo sapiens) (Q07343 whole entry, looked up): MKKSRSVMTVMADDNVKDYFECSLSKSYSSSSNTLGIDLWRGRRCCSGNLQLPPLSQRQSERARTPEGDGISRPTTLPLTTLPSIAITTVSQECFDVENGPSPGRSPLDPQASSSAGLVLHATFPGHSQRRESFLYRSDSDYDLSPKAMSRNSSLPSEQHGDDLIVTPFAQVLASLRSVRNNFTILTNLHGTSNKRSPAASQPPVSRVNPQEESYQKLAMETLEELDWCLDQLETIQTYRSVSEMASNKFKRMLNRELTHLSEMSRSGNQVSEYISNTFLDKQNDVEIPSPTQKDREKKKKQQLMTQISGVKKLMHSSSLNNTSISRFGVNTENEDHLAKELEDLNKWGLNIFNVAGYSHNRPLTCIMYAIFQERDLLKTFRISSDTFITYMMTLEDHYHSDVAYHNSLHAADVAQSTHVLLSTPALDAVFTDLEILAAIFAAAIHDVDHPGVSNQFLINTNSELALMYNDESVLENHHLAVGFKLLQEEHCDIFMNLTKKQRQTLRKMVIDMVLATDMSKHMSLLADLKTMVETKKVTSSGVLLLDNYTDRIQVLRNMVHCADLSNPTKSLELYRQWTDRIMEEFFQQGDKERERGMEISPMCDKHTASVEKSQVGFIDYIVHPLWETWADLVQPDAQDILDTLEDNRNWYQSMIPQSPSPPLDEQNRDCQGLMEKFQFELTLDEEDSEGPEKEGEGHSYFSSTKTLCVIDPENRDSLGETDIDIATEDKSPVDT
Sequence of Cytochrome P450 2D6 (Homo sapiens) (P10635 whole entry, looked up): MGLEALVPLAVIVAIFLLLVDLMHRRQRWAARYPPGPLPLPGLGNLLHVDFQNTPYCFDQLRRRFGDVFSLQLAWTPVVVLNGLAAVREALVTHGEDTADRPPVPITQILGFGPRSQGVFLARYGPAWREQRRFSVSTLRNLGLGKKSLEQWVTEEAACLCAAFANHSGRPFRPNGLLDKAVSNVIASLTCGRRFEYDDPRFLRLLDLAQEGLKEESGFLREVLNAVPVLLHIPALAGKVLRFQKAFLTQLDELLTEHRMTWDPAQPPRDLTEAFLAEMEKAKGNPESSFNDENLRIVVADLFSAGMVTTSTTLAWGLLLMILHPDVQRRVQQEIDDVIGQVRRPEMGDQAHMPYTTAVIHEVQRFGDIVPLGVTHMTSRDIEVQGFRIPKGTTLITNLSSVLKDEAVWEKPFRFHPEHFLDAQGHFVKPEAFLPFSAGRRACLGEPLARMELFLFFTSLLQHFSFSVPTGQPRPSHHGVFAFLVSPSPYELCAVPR
Sequence of Cytochrome P450 1A2 (Homo sapiens) (P05177 whole entry, looked up): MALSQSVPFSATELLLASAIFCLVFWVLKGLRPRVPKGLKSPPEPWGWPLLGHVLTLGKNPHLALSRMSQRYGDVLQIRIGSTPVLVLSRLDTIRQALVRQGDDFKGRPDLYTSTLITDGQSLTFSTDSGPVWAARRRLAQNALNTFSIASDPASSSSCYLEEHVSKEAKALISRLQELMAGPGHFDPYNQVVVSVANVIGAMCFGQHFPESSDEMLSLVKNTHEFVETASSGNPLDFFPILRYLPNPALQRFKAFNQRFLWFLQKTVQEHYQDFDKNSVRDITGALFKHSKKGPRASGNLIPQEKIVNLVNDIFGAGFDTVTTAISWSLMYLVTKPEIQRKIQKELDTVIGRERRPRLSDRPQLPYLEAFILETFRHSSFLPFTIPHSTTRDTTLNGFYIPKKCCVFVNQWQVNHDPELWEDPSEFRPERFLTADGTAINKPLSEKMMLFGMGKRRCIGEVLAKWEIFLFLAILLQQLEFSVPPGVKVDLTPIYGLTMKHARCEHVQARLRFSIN

What does the source list for `CN(C(=O)Cc1ccc(Cl)c(Cl)c1)[C@H](CN1CCCC1)c1ccccc1`?
Potency [1]: 31.6 µM (active); Potency [2]: > 46 µM (inactive); Potency [3]: > 46 µM (inactive); outcome [4]: inactive; Potency [5]: 6.31 µM (active); Potency [6]: inactive; Potency [7]: 316 nM (active); Potency [8]: inactive; Potency [9]: inactive; Potency [10]: inactive; Potency [11]: inactive

Which results are given for `NC(N)=NCCCCCCCCCCN=C(N)N`?
Potency [2]: > 46 µM (inactive); Potency [3]: > 46 µM (inactive); outcome [4]: inactive; Potency [12]: inactive; activity change, negative = inhibition [13]: -3.22% (inactive); max response [13, 18]: 7.9%; max response [13, 19]: 7.14%; Potency [14]: inactive; Potency [8]: inactive; Potency [9]: inactive; Potency [10]: inactive; Potency [11]: inactive

Which Potency [5] does the source give for `Cn1c2c(c3ccccc31)CCNCC2` here?
Its Potency is “inactive”.

And the Potency [9]?
Its Potency is “inactive”.

And the max response [15]?
The max response was 24.2% (inactive).

With `COc1cccc2c1C13CC[N+]4(CC5CC5)CO[C@]1(CCC(=O)C3)C4C2` as the molecule, how does the Potency [9] read?
The Potency was “inactive”.

What about the Potency [11] of the same molecule?
Its Potency is “inactive”.

Which Potency [9] does the source give for `C[C@]12CC[C@H]3[C@@H](C[C@H](F)C4=CC(=O)CC[C@@]43C)[C@@H]1CC[C@@H]2O` here?
The Potency was “inactive”.

And the Potency [11]?
The Potency was “inactive”.

Which Potency [9] does the source give for `CCOc1cncc(/C=C/CCNC)c1` here?
Its Potency is “inactive”.

What about the Potency [11] of the same molecule?
The Potency was “inactive”.

With `CC[C@H](Oc1ccc(Cl)cc1)C(=O)OC1C[C@H]2CC[C@@H](C1)N2C` (some centres not stated) as the molecule, how does the Potency [2] read?
The Potency was > 46 µM (inactive).

What about the Potency [3] of the same molecule?
The Potency was > 46 µM (inactive).

And the outcome [4]?
Its outcome is “inactive”.

And the Potency [16]?
The Potency was 6.3 nM (active).

And the Potency [7]?
The Potency was 15.8 nM (active).

What about the activity change, negative = inhibition [13] of the same molecule?
The activity change, negative = inhibition was -0.561% (inactive).

What about the max response [13, 18] of the same molecule?
The max response was 16.1%.

And the max response [13, 19]?
The max response was 28.8%.

And the Potency [14]?
Its Potency is “inactive”.

What about the Potency [8] of the same molecule?
The Potency was “inactive”.

And the Potency [9]?
The Potency was “inactive”.

And the max response [15]?
Its max response is 3.6% (inactive).

Which Potency [9] does the source give for `CCc1cccc(CC)c1NC1=NCCN1` here?
Its Potency is “inactive”.

And the Potency [11]?
Its Potency is “inactive”.

Which Potency [9] does the source give for `CC(C)=CCCN1CCC(NC(=O)C(O)(c2ccccc2)C2CCCC2)CC1` (configuration not stated) here?
Its Potency is “inactive”.

And the max response [15]?
Its max response is 3.9% (inactive).

With `CC(C)C[C@H](NC(=O)[C@H](Cc1ccccc1)NC(=O)CNC(=O)[C@@H](NC(=O)[C@@H](N)Cc1ccc(O)cc1)[C@H](C)O)C(=O)N[C@H](C(=O)O)[C@H](C)O` as the molecule, how does the activity change, negative = inhibition [9] read?
Its activity change, negative = inhibition is 4.9% [at 6.83 µM] (inactive).

And the activity change, negative = inhibition [11]?
The activity change, negative = inhibition was -27.9% [at 3.88 µM] (inactive).

With `CC(Cc1cccc(C(F)(F)F)c1)NCCCc1ccccc1` (configuration not stated) as the molecule, how does the Potency [9] read?
Its Potency is “inactive”.

What about the Potency [11] of the same molecule?
Its Potency is “inactive”.

With `O[C@@H]1CCCC[C@@H]1N1CCC(c2ccccc2)CC1` as the molecule, how does the Potency [9] read?
The Potency was “inactive”.

And the Potency [11]?
Its Potency is “inactive”.

Which results are given for `CCOC(=O)CN1C(=O)CC(C[C@@H](O)C2C[C@@H](C)C[C@H](C)C2=O)CC1=O` (some centres not stated)?
Potency [9]: inactive; Potency [11]: inactive

For `C[C@H]1C[C@H](C)C(=O)[C@@H]([C@H](O)CC2CC(=O)NC(=O)C2)C1`, which outcome [4] is on record?
Its outcome is “inactive”.

And the Potency [12]?
The Potency was “inactive”.

What about the Potency [8] of the same molecule?
Its Potency is “inactive”.

What about the Potency [17] of the same molecule?
The Potency was “inactive”.

What about the Potency [9] of the same molecule?
Its Potency is “inactive”.

And the Potency [10]?
The Potency was 282 nM (active).
